Screens (PubChem)
CFTR F508del cor: correctors of CFTR F508del function in bronchial epithelial cells; 350,000 tested, 0.36% active; CFBE cells, YFP halide quenching; stimulated with forskolin plus potentiator P3; % fluorescence drop versus neutral controls; AID 720511; activity (quench increase), % at 7.58 µM;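 active means mean added fluorescence quench of at least 8% versus neutral control, with both replicates also reaching 8%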;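 further: cells transiently co-express mutant CFTR-F508del with the halide-sensitive YFP; corrector assay measuring rescue of mutant channel to the surface after 24 h compound exposure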
NRP1-CendR mod: modulators of CendR peptide binding to human neuropilin-1; inhibition, % at 25 µM; AID 602438; 360,000 tested, 0.85% active; FAM-RPARPAR peptide binding to NRP-1, fluorescence polarization;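 active means inhibition or corrected inhibition above about 18%, plus a signal ratio from 0.5 to 1.5, limit read from the data, passing the limit was not always enough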
MPTP inh: permeability transition pore inhibition; AID 602449; isolated mouse mitochondria, Ca2+ swelling absorbance, 30 min; 360,000 tested, 1.4% active; inhibition, % at 10 µM;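 active means inhibition of 50% or more, scaled per plate between neutral and stimulator controls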
SKN-1 inh: inhibitors of C. elegans SKN-1; C. elegans VP596 Pgst-4::GFP/RFP ratio, acrylamide-induced, 24 h; inhibition, % at 21.8 µM; 360,000 tested, 0.49% active; AID 624304;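 active means interference check ratio from 0.5 to 1.5 plus GFP to RFP signal ratio inhibition reaching or exceeding a fixed threshold, cut at about 30% in these data, passing the limit was not always enough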
ATG4B inh: blocks human ATG4B protease cleavage of LC3 substrate | ATG4B cleavage of LC3-PLA2, NBD-HPC fluorescence, 1 h | inhibition, % at 8.33 µM | 340,000 tested, 0.51% active; in the data active means inhibition above about 40%
Target sequence (Q9Y4P1 whole entry, looked up): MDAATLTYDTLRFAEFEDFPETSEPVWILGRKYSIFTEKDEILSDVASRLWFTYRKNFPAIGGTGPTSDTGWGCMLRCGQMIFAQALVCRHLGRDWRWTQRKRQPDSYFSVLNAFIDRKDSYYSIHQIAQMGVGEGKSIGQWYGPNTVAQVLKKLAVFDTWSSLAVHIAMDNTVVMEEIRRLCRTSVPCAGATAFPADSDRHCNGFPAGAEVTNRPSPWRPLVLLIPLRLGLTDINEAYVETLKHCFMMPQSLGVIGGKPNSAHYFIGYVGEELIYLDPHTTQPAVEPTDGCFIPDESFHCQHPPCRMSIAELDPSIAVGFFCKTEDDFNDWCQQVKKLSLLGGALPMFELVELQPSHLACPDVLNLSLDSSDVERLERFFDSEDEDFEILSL
MPTP counter: Rhodamine 123 counter-screen of mitochondrial pore hits; isolated mitochondria, membrane potential, Rhodamine 123 fluorescence; 5,000 tested, 78% active; inhibition, % at 10 µM; shares compounds with MPTP inh; in the data active means inhibition above about 22%
MPTP swell DR: dose response confirmation of mitochondrial permeability transition pore inhibitors | shares compounds with MPTP inh | isolated mitochondria swelling, absorbance | IC50, µM | 780 tested, 58% active; in the data active means IC50 below about 20 µM
MPTP counter DR: active in counter-screen for permeability transition pore inhibitors; isolated mitochondria counterscreen, fluorescence read-out; 780 tested, 49% active; shares compounds with MPTP inh; IC50, µM; in the data active means IC50 below about 80 µM
A number is an active result; – = inactive; · = no result shown. Only some compounds are listed: those with a hit (about 2.7% of all), similar ones and a draw of the others.

SMILES	CFTR F508del cor	NRP1-CendR mod	MPTP inh	SKN-1 inh	ATG4B inh	MPTP counter	others
CC(C)C[C@H](N)c1cn([C@@H](Cc2cc3ccccc3[nH]2)C(=O)N2CCNCC2)nn1	–	–	92	–	–	–	MPTP swell DR=4.9;MPTP counter DR=–
O=C(Nc1cccc(Cl)c1)Nc1nc(-c2ccccc2)cs1	–	–	94.2	–	–	83.1
O=C(c1cccc(F)c1)N1CC(=O)N2[C@H](CO)[C@H](c3ccc(C4=CCCCC4)cc3)[C@@H]2C1	–	·	·	·	·	·
C[C@@H]1CCCCO[C@@H](CN(C)C(=O)Nc2ccc3c(c2)OCO3)[C@H](C)CN([C@@H](C)CO)C(=O)c2cc(NC(=O)Cc3ccccc3)ccc2O1	–	·	·	·	·	·
O=C(NN=Cc1c(O)ccc2ccccc12)c1ccc2c(c1)OCO2	–	–	–	–	–	·
Cc1ccc(C(=O)O/N=C(\N)c2ccccn2)cc1	–	–	–	–	–	·
COc1ccc(NC(=O)N(C)C[C@H]2Oc3ncc(-c4ccc(C#N)cc4)cc3C(=O)N([C@@H](C)CO)C[C@H]2C)cc1	–	·	·	·	·	·
O=C(C1CCC(=O)N(C2CC2)C1)N1CCC(Oc2cccc(F)c2)CC1 (stereo not given)	–	–	–	–	–	·
COc1ccccc1-c1cc(C(=O)N2CCCc3ccccc32)no1	–	–	–	–	–	·
C[C@H](c1ccccc1)N1C[C@@H](COCc2ccccc2)Oc2cccc(Oc3ccc(F)cc3)c2S1(=O)=O	–	·	·	·	·	·
COc1ccc(S(=O)(=O)Nc2ccc3c(c2)C(=O)N([C@@H](C)CO)C[C@@H](C)[C@H](CN(C)C(=O)NC(C)C)OCCCC[C@@H](C)O3)cc1	–	·	·	·	·	·
COc1ccc(NC(=O)Nc2cccc3c2O[C@@H](CN(C)S(=O)(=O)c2ccc(C)cc2)[C@@H](C)CN([C@H](C)CO)C3=O)cc1	–	·	·	·	·	·
O=C(Nc1ccc(Cl)cc1)N1CCN(c2ccccc2)CC1	·	–	65.9	–	–	74.8
O=C1CCC[C@@H]2Cc3nc4ccc(O)cc4cc3[C@@H]3CCN1[C@H]23	–	–	–	–	–	·
CCCCC(CC)Cn1c(O)c(/C=C2\C=NN=C2c2ccccc2)sc1=S (stereo not given)	·	–	55	–	–	–	MPTP swell DR=16;MPTP counter DR=–
COc1ccc(N2CCN(C(=O)c3ccc(OCc4c(C)noc4C)c(OC)c3)CC2)cc1	·	–	–	–	–	·
O=C1c2ccccc2-c2cccnc21	–	–	–	–	–	·
CCCC#Cc1ccc2c(c1)O[C@H](CN(C)S(=O)(=O)c1cccc(F)c1)[C@@H](C)CN([C@H](C)CO)S2(=O)=O	–	·	·	·	·	·
CCn1c(-c2ccco2)nc2ccccc21	·	–	91.9	–	–	–	MPTP swell DR=8.7;MPTP counter DR=–
O=C(CN1C2=NCCN2c2ccccc21)C12CC3CC(CC(C3)C1)C2	·	–	70.3	–	–	–	MPTP swell DR=–;MPTP counter DR=–
Cc1ccc(Oc2cc([N+](=O)[O-])cc3c2C(=O)Nc2ccccc2O3)cc1	·	–	56	–	–	29
Cc1onc(-c2ccccc2)c1CNC(=O)Nc1ccc(C(F)(F)F)cc1	–	–	78	–	–	83
Cc1cccc(CNC(=O)C2CCC(=O)N(C3CCCC3)C2)c1 (stereo not given)	–	–	–	–	–	·
COc1ccc(OCc2nnc(NC(=O)Nc3ccc(F)cc3)s2)cc1	·	–	74	–	–	82
C[C@@H]1CCCCO[C@H](CN(C)S(=O)(=O)c2ccc(F)cc2)[C@H](C)CN([C@@H](C)CO)C(=O)c2cc(NC(=O)C3CCCCC3)ccc2O1	–	·	·	·	·	·
CCN1CCN(CCNC(=O)c2ccc3nc(-c4cccc(C)c4)c(-c4cccc(C)c4)nc3c2)CC1	–	–	96	–	–	–
O=[N+]([O-])c1ccc(NC(=S)N2CCN(c3ccccc3)CC2)cc1	·	–	72.2	–	–	84.1
CCc1cc(=S)n2c([nH]c3ccccc32)c1C#N	·	–	100.6	–	–	68.5
O=C(CCN1C(=O)/C(=C/c2ccccc2)SC1=S)N1CCCCCC1	–	–	77.0	–	–	81.9
